Screens deposited in PubChem by National Center for Advancing Translational Sciences (NCATS).
Only some compounds are listed: those with a hit (about 11% of all), similar ones and a draw of the others.
CBFb RUNX1 block = blocks binding between human CBF-beta and RUNX1; Q01196+Q13951; AlphaScreen CBFb-His/RUNX1-biotin binding, biochemical; Potency, µM (series often up to 59.8 µM), for inactives: at the top dose activity, negative = inhibition, most hits filed as inhibitors; 230,000 tested, under 10 active; note: % of control where 0% means no effect
Target sequence (Q01196 whole entry, looked up): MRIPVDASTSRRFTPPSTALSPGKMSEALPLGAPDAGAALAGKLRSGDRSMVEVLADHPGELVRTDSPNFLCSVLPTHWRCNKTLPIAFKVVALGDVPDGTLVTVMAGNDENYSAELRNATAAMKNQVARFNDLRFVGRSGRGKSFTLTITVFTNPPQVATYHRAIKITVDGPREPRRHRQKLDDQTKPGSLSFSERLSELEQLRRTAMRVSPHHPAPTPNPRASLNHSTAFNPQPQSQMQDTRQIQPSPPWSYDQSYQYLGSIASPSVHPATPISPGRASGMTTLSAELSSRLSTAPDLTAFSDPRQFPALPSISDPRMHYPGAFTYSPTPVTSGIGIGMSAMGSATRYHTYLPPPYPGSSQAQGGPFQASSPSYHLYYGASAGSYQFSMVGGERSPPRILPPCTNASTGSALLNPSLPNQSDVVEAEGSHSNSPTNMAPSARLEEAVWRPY
Target sequence (Q13951 whole entry, looked up): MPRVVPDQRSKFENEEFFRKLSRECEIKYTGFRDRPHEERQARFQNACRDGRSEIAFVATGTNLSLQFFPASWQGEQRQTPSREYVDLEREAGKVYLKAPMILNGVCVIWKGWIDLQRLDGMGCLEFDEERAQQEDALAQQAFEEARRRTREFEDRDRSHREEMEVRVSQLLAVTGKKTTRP
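AlphaScreen binding: CBFb-His and RUNX1-biotin (30 nM each) preincubated 20 min, compound added for 15 min, then nickel and streptavidin beads for 90 min, all at room temperature. Disruption of the interaction by any mechanism counts as activity.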
PNC inhibitor = inhibitors of perinucleolar compartment assembly. 140,000 compounds, 3.1% hits. PC3M PTB-GFP, PNC prevalence imaging, 16 h; active compounds read low. activity change (PNC), negative = inhibition, % at 10 µM;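 active = readout at or below -70, meaning at least 70% loss of cells showing the perinucleolar compartment, a nuclear body marking cancer cells; inconclusive = readout between -30 and a set limit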;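 note: plate controls were DMSO wells for no effect and camptothecin positive control wells for full effect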
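Compounds are pinned in duplicate onto adhered PC3M cells stably expressing GFP-tagged PTB and incubated 16 h at 37 C. Cells are then fixed, nuclei stained with Hoechst, and PNC-positive cells counted.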
HPGD inh = inhibitors of human 15-hydroxyprostaglandin dehydrogenase (HPGD); P15428; purified HPGD, NADH fluorescence kinetic, PGE2 substrate; Potency, µM, inactives show at the highest dose activity change, negative = inhibition, most hits filed as inhibitors; 150,000 compounds, 4.3% hits; AID 894; active = well fitted inhibition curve with a large enough effect, not every such curve was filed as active; inconclusive = small, poorly fitted or top-dose-only effect, or another doubt; inactive = no such curve, though single readings can be large or run the other way; note: potency is the fitted concentration of half-maximal effect; % is set by controls: 0 for no effect and ±100 for the full control effect
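20 nM HPGD preincubated 15 min at room temperature with compound in 50 mM Tris-HCl pH 8, 0.01% Tween 20. Started with 1 mM NAD+ and 30 uM prostaglandin E2; NADH fluorescence (360/450 nm) read 5 times over 30-s intervals, last minus first.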
HTT aggregate = mutant huntingtin aggregation inhibition. PC12 HttQ103-GFP aggregates, Acumen cytometry, 40 h. Potency, µM (highest dose often 46.1 µM), for inactives: at the top dose activity change, negative = inhibition, hits mostly inhibitors. 220,000 compounds, 1.1% hits. AID 1688; note: potency is the fitted concentration of half-maximal effect; % is set by controls: 0 for no effect and ±100 for the full control effect; nearly all actives have a fitted effect of over 60% in size
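Compounds (qHTS titration) were added to PC12 cells expressing an ecdysone-driven HTT exon 1 Q103–GFP fusion after induction with 100 nM tebufenozide. Aggregate formation was measured as GFP objects in cell lysates.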
ALDH1A1 block = blocks purified human ALDH1A1 activity; Purified ALDH1A1, NADH fluorescence, propionaldehyde substrate; AID 1030; P00352; Potency, µM (highest dose often 75.3 µM), without a hit: at the top dose activity, negative = inhibition, most hits filed as inhibitors; 220,000 compounds, 7.3% hits; active = well fitted inhibition curve with a large enough effect, not every such curve was filed as active; inconclusive = small, poorly fitted or top-dose-only effect, or another doubt; inactive = no such curve, though single readings can be large or run the other way;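 note: potency is the fitted concentration of half-maximal effect; plate controls were no enzyme wells and a reference inhibitor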
HTT cytoprotect = Huntington cell model cytoprotection by ATP luminescence | Potency, µM (doses to about 56.4 µM), inactives show cytoprotection (ATP increase), actives largely listed as activators | 230,000 compounds, 0.14% hits | PC12 HTT-Q103 induced, cytoprotection, ATP luminescence, 40 h; note: potency is the fitted concentration of half-maximal effect; % of control where 0% means no effect; nearly all actives have a fitted effect of over 45% in size
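Compounds were screened for protection of PC12 cells against cell death after tebufenozide induction (100 nM final) of mutant Huntingtin exon 1 (Q103) fused to GFP.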
Numbers without * were called inactive; ? = inconclusive; nt = not tested or not shown; [ ] = dose if it differs, or a comment. Unless noted, calls come from the whole dose curve; as a rule, active = well fitted curve in the direction sought with a large enough effect; inconclusive = small, poorly fitted or top-dose-only effect, or another doubt; inactive = no such curve, though single readings can be large; an effect the other way counts as inactive or inconclusive.

SMILES	CBFb RUNX1 block	PNC inhibitor	HPGD inh	HTT aggregate	ALDH1A1 block	HTT cytoprotect
COc1ccccc1N1C(=O)CC(N(O)c2ccccc2)C1=O (configuration not stated)	-3%	nt	nt	20%[9.22 µM]	1%	19%[10 µM]
CCOc1cc(/C=N/NC(=O)CSc2nncn2C)ccc1OCc1ccccc1	0%	-96*	-18%	16%	-6%	nt
Cc1c(Cc2ccc3c(c2)OCO3)sc(NC(=O)c2cccc3ccccc23)c1C(N)=O	2%[2.36 µM]	36	14µM*	-32%	14µM*	nt
CCOCCn1c(SC)nc2c1c(=O)[nH]c(=O)n2C	5%	9	20µM*	3%	14µM*	21%[10 µM]
CN1C=CC=C/C1=C1\SC(=S)N(CC(=O)O)C1=O	12%	nt	nt	9%[9.22 µM]	?	23%[10 µM]
O=C(Nc1nccs1)c1cc(-c2ccco2)nc2ccccc12	?	-89*	-30%	-1%	?	1%[10 µM]
Cc1ccc(N2C(=O)[C@@H]3C(c4cccnc4)=NO[C@@H]3C2=O)c(C)c1	4%	nt	nt	-3%[9.22 µM]	nt	-15%[10 µM]
c1ccc(Cc2nn3c(-c4ccncc4)nnc3s2)cc1	4%	19	28µM*	?	22µM*	-10%[10 µM]
CCOc1ccc(N/C(C)=C/C(=O)c2ccc3c(c2)OCCO3)cc1	-7%	nt	nt	-17%[9.22 µM]	?	-4%[10 µM]
COC(=O)C1=C(C)N(CCc2ccc(OC)cc2)C(=O)C1	2%	-27	-30%	-8%	10µM*	-14%
CCc1nc(C)ccc1OC(=O)C12CC3CC(CC(C3)C1)C2	9%	13	-21%	7%	18µM*	-18%[10 µM]
O=C(c1ccc(F)cc1)c1ccc(N2CCCC2)cc1	16%	35	28µM*	-21%	20µM*	-16%
Nc1ncnc2c1ncn2[C@@H]1O[C@@H](CO)[C@H](O)[C@@H]1O	nt	nt	nt	nt	nt	0%[1.9 µM]
COc1ccc(Nc2ccncc2[N+](=O)[O-])cc1	-5%	nt	nt	?	-7%	3%
COc1cc(/C=C(/C#N)c2nc3ccccc3[nH]2)ccc1OCC(=O)Nc1ccccc1C(C)C	1%	-86*	?	13%	?	-26%
COc1ccccc1NC(=S)N(Cc1ccc(C(=O)O)cc1)Cc1ccc(OC)c(OC)c1	-1%	nt	nt	8%	-5%	-41%
Cc1ccc2nc3nc4ccc[nH]c4cc3c2c1	-12%[13.1 µM]	nt	nt	nt	-1%[13.5 µM]	11%[10 µM]
O=S(=O)(Nc1nc2ccc(S(=O)(=O)N3CCCCC3)cc2s1)c1ccccc1	0%	3	8.9µM*	7%	0.35µM*	-3%
O=C(N/N=C1\C(=O)c2cccc3cccc1c23)c1ccc(O)cc1	-3%	nt	nt	5%	10µM*	-48%
Cc1nc(NCCc2ccc(S(N)(=O)=O)cc2)c2c(C)c(C)sc2n1	1%	?	-9%	?	-10%	-8%
Cc1c(C(=O)N2CCCC2)sc(NC(=O)c2ccccc2)c1C#N	-6%	21	?	-12%	2%	33%[10 µM]
CCOc1ccc(/C=C/C(=O)CCC(=O)O)cc1	6%	nt	nt	?	?	?
O=S(=O)(c1cccc(C(F)(F)F)c1)N1CCC(c2cc(-c3cccc4ccccc34)n[nH]2)CC1	-1%	70	-30%	1µM*	-5%	-74%
O=S(=O)(Nc1nc2ccccc2nc1Nc1cccc(S(=O)(=O)N2CCCCC2)c1)c1ccccc1	9%	?	?	?	?	-21%[10 µM]
S=C(NCCSCc1c(Cl)cccc1Cl)Nc1ccccc1	-2%	-29	25µM*	?	?	-7%
SMILES	CBFb RUNX1 block	PNC inhibitor	HPGD inh	HTT aggregate	ALDH1A1 block	HTT cytoprotect
Cc1nc2sc3c(c2c(=O)n1N)CCC3	-5%	nt	nt	-4%	?	-10%
Nc1cc(=O)[nH]c(SCC(=O)Nc2cccc(Cl)c2Cl)n1	24%	nt	nt	-11%	-3%	-14%
O=S(=O)(Nc1ccc(-c2nc3cccnc3s2)cc1)c1ccccc1F	-6%	nt	nt	11%[9.22 µM]	nt	8%[10 µM]
COc1ccccc1NC(=O)C1=C(C)Nc2nnnn2C1c1ccccn1 (configuration not stated)	7%	-25	-3%	28%	13µM*	-6%
CCN(CC)C(=O)c1sc(NC(=O)c2ccc(C)c([N+](=O)[O-])c2)c(C#N)c1C	-3%	?	28µM*	13µM*	-1%	-45%
COC(=O)c1ccc(N2NC(=O)/C(=C/c3ccc(-c4ccc(Cl)c(C(=O)O)c4)o3)C2=O)cc1	?	nt	nt	nt	8.9µM*	nt
Cc1cc(C(=O)NCCc2ccc(S(=O)(=O)NC(=O)NN3CCCCCC3)cc2)no1	-2%	nt	-2%	-15%	7%	?
Cn1cc2cccc([N+](=O)[O-])c2n1	-9%	nt	nt	-12%	1%	-38%
CCN(CCO)C1CC(=O)N(c2ccccc2C)C1=O (configuration not stated)	9%	?	-23%	?	3.5µM*	-5%[10 µM]
COc1ccc(/C=N/NC(=O)c2cccnc2)cc1COc1ccc(NC(C)=O)cc1	2%	nt	nt	8%[9.22 µM]	nt	-4%[10 µM]
COC(=O)N/N=C/c1ccc(-c2cc(Cl)cc(Cl)c2)o1	5%	-26	-17%	4%	-1%	nt
O=C(O)c1cc(NCc2ccc3c(c2)OCO3)ccc1N1CCOCC1	-2%	10	-21%	6%	?	-11%[0.074 µM]
O=C(Nc1ccccc1N1CCCCC1)c1ccccc1F	?	?	-21%	?	?	8%
Cc1cc2cc(NC(=O)c3ccco3)ccc2[nH]1	3%	?	?	14%	22µM*	8%
COc1ccnc(N2CCN(c3ccc(Cl)cc3)CC2)c1C#N	-2%	?	?	2%	13µM*	-9%
c1csc(-c2csc3ncnc(NCCCN4CCOCC4)c23)c1	2%	?	-16%	7.9µM*	7%	26%[1.9 µM]
COCc1cc(C)nc(SCC(=O)c2ccc(O)c(O)c2)c1C#N	-6%	33	16µM*	21%	-13%	-24%[10 µM]
Cc1onc(-c2c(Cl)cccc2Cl)c1C(=O)N[C@H]1C(=O)N2[C@H]1SC(C)(C)[C@H]2C(=O)O	-19%[21.7 µM]	nt	10µM*	nt	8%[20.9 µM]	-42%[17.1 µM]
CCOC(=O)c1cc(C(C)(C)C)oc1CNC(=O)c1c(C)oc2c1CCCC2	4%	280	-23%	-13%	18µM*	23%[10 µM]
CCCCOC(=O)Nc1ccccc1C(=O)N1CCCC1	-2%	-113*	-1%	-6%	?	-12%
COc1ccc(N2CCC(CNC(=O)Nc3ccc(OC)cc3OC)C2)cc1 (configuration not stated)	?	?	-9%	19%	?	-2%
COc1ccc(S(=O)(=O)NNC(=O)c2sccc2-n2cccc2)cc1	-1%	nt	nt	-6%	2.8µM*	?
